ALOX12 inh = blocks human arachidonate 12S-lipoxygenase; P18054; purified 12hLO, xylenol orange hydroperoxide absorbance; Potency, µM (top dose mostly 108 µM), actives largely listed as inhibitors; actives 1.1% (n = 580,000)
Target sequence (P18054 whole entry, looked up): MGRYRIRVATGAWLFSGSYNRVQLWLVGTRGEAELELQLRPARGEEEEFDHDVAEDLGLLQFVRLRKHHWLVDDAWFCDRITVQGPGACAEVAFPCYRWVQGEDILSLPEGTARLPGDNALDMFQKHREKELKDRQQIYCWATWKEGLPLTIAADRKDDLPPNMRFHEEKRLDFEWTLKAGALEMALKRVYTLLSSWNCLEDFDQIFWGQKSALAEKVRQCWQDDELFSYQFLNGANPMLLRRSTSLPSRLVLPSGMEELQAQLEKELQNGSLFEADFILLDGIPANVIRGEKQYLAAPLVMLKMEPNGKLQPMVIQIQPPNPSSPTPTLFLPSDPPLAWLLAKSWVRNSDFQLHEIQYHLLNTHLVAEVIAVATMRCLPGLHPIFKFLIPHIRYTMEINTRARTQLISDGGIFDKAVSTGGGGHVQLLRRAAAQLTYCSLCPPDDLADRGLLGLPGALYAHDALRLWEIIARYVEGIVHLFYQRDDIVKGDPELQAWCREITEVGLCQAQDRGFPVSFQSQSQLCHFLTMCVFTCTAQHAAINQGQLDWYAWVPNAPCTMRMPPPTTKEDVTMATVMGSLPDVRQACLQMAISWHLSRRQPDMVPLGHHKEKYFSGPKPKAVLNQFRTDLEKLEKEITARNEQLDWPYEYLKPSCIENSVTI
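Purified human 12hLO at 150 nM in 25 mM Hepes, 0.01% Triton X-100, pH 7.0, preincubated 15 min at room temperature with compound. Reaction started with 40 uM arachidonic acid, 30 min at room temperature. Hydroperoxide measured by Fe-xylenol orange, 573/405 nm absorbance ratio.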
VDR inhibitor = vitamin D3 receptor (human) inhibition; P11473; VDR-SRC2-3 peptide fluorescence polarization, 2 h; Potency, µM, hits mostly inhibitors; actives 0.93% (n = 400,000); AID 504847
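Inhibition of the VDR/SRC2-3 peptide interaction is quantified by fluorescence polarization. Compounds (23 nl, pintool) incubate with the reagents for 2 hours at ambient room temperature.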
PLK1 PBD inh = blocks phosphopeptide binding to human PLK1 polo-box domain; P53350; Plk1 PBD binding of FITC phosphopeptide, fluorescence polarization; Potency, µM, hits mostly inhibitors; actives 2.8% (n = 360,000); also: series mostly up to about 57 µM; nearly all actives have a fitted effect of over 65% in size
Sfp PPTase inh = inhibitors of Bacillus subtilis Sfp phosphopantetheinyl transferase. Biochemical Sfp PPTase activity, qHTS. Potency, µM, most hits filed as inhibitors. actives 3.5% (n = 310,000). AID 1490;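 also: the enzyme is Sfp with the accession as filed and its product quenches rhodamine fluorescence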
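After 15 min at room temperature with compound, 15 nM Sfp received 5 uM rhodamine-CoA plus 12.5 uM BHQ-2-ybbR (50 mM Hepes pH 7.6, 10 mM MgCl2). Rate came from the fluorescence difference over 30 min, ex 525/em 598 nm.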
Large screens that a line does not name were inactive. In the library only some 4.2% were active in any assay of this set; here they are far more common. Calls follow the shape of the dose curve; as a rule, active = well fitted curve in the direction sought with a large enough effect; inconclusive = small, poorly fitted or top-dose-only effect, or another doubt; inactive = no such curve, though single readings can be large; an effect the other way counts as inactive or inconclusive.

Cc1ccc(C(C)C)c(OCC(=O)NN=C(CCl)CCl)c1	Sfp PPTase inh 50µM (no result: ALOX12 inh, VDR inhibitor, PLK1 PBD inh)
CCC(C)(C)NC(=O)c1cccc(NC(=O)C(C)C)c1	PLK1 PBD inh 21.2µM
COc1ccc(CNC(=O)[C@H](C)NC(=O)C2CC(=O)N(c3ccc(OC)cc3)C2)cc1 (stereo not given in full)	VDR inhibitor inconclusive, PLK1 PBD inh 26.7µM
O=C(NCc1ccccc1OC(F)(F)F)C1CCC(=O)N(Cc2ccccn2)C1 (stereo not given)	VDR inhibitor inconclusive, PLK1 PBD inh 11.9µM
CSc1nsc(SC)c1C(=O)NCCNS(=O)(=O)c1ccc(C)cc1	Sfp PPTase inh 50.1µM
Clc1cccc2c1Sc1ccccc1CC2N1CCNCC1 (stereo not given)	ALOX12 inh inconclusive, Sfp PPTase inh 56.2µM
C=CCOC(=O)NC(c1ccc(F)c(F)c1)S(=O)(=O)c1ccc(Cl)cc1 (stereo not given)	none (no result: ALOX12 inh, PLK1 PBD inh)
COc1ccc(-n2c(SCC(=O)C(C)(C)C)nc3c(sc(=S)n3-c3ccccc3)c2=O)c(OC)c1	VDR inhibitor 32µM, PLK1 PBD inh 3.8µM, Sfp PPTase inh 3.5µM
Cc1ccc(/C=C/C(=O)Nc2sc3c(c2C#N)CCCC3)o1	Sfp PPTase inh 39.8µM
CCc1cccc(NS(=O)(=O)c2ccc(-n3cccn3)cc2)c1	ALOX12 inh inconclusive, PLK1 PBD inh 30µM
Cc1ccc(SCc2[nH]nc3c2C(c2ccco2)C(C#N)=C(N)O3)cc1 (stereo not given)	PLK1 PBD inh 9.47µM
CCOC(=O)c1sc(NC(=O)CSC(=S)N2CCOCC2)nc1C	ALOX12 inh inconclusive
Cc1[nH]c(=S)[nH]c(=O)c1Cc1ccccc1	ALOX12 inh inconclusive
CCC1CCc2c(c3ccccc3[nH]c2=O)O1 (stereo not given)	none
CCn1nnc(NC(=O)CSc2ccc(Cl)cc2)n1	ALOX12 inh inconclusive, PLK1 PBD inh 27µM
COc1ccc(S(=O)(=O)Nc2ccc(-c3cn4c(C)csc4n3)cc2)cc1	none (no result: PLK1 PBD inh, Sfp PPTase inh)
Cc1cc(=O)n(CC(=O)NC(C)c2ccccc2)c2c1c(C)nn2C (stereo not given)	ALOX12 inh 50µM (no result: PLK1 PBD inh, Sfp PPTase inh)
Cc1c(C(C)(C)C)sc(=N)n1C	ALOX12 inh 45µM (no result: VDR inhibitor, PLK1 PBD inh, Sfp PPTase inh)
c1ccc(Nc2cc3c(cn2)CN(Cc2ncc[nH]2)CCN3)cc1	none (no result: VDR inhibitor, PLK1 PBD inh, Sfp PPTase inh)
CCc1ccccc1N1CC(c2nc3ccccc3n2CCC2CCCCC2)CC1=O (stereo not given)	ALOX12 inh 28µM (no result: PLK1 PBD inh, Sfp PPTase inh)
CCOc1cc(-c2nc(-c3ccc(-c4ccc(C)cc4)nc3OC)no2)cc(OCC)c1OCC	none (no result: PLK1 PBD inh, Sfp PPTase inh)
COc1ccc2nc(/C(C#N)=C\c3ccco3)[nH]c2c1	ALOX12 inh 40µM (no result: VDR inhibitor, PLK1 PBD inh, Sfp PPTase inh)
C/C(=N\NS(=O)(=O)c1ccc(C)c([N+](=O)[O-])c1)c1cccs1	ALOX12 inh inconclusive, PLK1 PBD inh inconclusive
O=C(C(=O)N1CCN(c2ccccc2)CC1)c1cccc(Br)c1	none (no result: VDR inhibitor, Sfp PPTase inh)
C=C1C(=O)C23C(O)C1CCC2C12COC3(O)C(O)C1C(C)(C)CCC2O (stereo not given)	none (no result: VDR inhibitor, PLK1 PBD inh, Sfp PPTase inh)
COc1ccc(NC(=O)CCc2nnc3ccc(N4CCC(C)CC4)nn23)cc1	none
CCS(=O)(=O)N1CCCN(S(=O)(=O)c2ccccc2)CCC(=O)NCC1	none (no result: VDR inhibitor, PLK1 PBD inh, Sfp PPTase inh)
CCOC(=O)N1CCc2c(sc3c2C(=O)NC(c2ccccc2)N3)C1 (stereo not given)	PLK1 PBD inh inconclusive, Sfp PPTase inh 56.2µM (no result: ALOX12 inh)
OCCN1CCN(c2nc(NCc3ccco3)c3ccccc3n2)CC1	ALOX12 inh inconclusive
Cc1ccc(NC(=S)NC(C)CCc2ccccc2)cc1C (stereo not given)	ALOX12 inh inconclusive
CCOc1ccc(CCNC(=O)c2cc3c(s2)-c2c(C)cccc2OC3)cc1	none (no result: PLK1 PBD inh, Sfp PPTase inh)
CCC(C)NC(=O)C1CCC(CNS(=O)(=O)c2ccc3c(c2)CC(C)N3C(C)=O)CC1 (stereo not given)	VDR inhibitor inconclusive, PLK1 PBD inh 24µM
[O-]c1c[n+](-c2ccccc2)no1	ALOX12 inh inconclusive
Cn1cccc1C(=O)N1CCCCCNC(=O)[C@H]2C[C@H](C(=O)N3CCc4ccccc4C3)C[C@H]21	none (no result: VDR inhibitor, PLK1 PBD inh, Sfp PPTase inh)
CC(/C=N/n1c(-c2ccncc2)n[nH]c1=S)=C\c1ccco1	ALOX12 inh 7.1µM
CCOC(=O)c1c(C)[nH]c(C)c1C(=O)COc1ncnc2ccccc12	VDR inhibitor inconclusive, PLK1 PBD inh 11.9µM
CC[C@H]1C(c2ccccc2)=NN(c2ccccc2)[C@@H]1CO	none (no result: ALOX12 inh, PLK1 PBD inh)
COc1ccc(C(=O)C[n+]2ccccc2C)cc1	VDR inhibitor 32µM, PLK1 PBD inh 6µM

Bioassay records from PubChem.
